Results on 40 compounds are retold here after PubChem BioAssay (NCI).

The panel holds about 83,000 compounds, 20% with a hit somewhere; the sample as a whole holds those more often.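 Step 1: grow cells in 96-well plates. Step 2: add test compound at a single concentration. Step 3: incubate 48 h. Step 4: record percent growth.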 Calls of active or inactive are those of the source. How the source made its calls: active means growth percent below 10; inactive means the rest.

This assay concerns MDA-MB-468 breast. Put plainly: NCI-60 one-dose screen, 48 h (100 = growth as untreated, 0 = no growth, -100 = all killed). The conditions noted are these: 10 µM unless noted.
In the case of `CSc1nc2c(c(=O)[nH]1)N=C1c3ccccc3C(=O)C1C(c1ccccc1)N2` (stereo not given), the growth was 15.4% (inactive).
As for `Cc1ccc(NC(=O)CN2CCOCC2)cc1Cl`, the figure is 99.1% (inactive).
As for `CN1CCN(C(=O)OCCOCCOC(=O)N2CCN(C)CC2)CC1`, the figure is 107% (inactive); as for `Cc1cc(=O)[nH]c(=O)n1Cc1cn(-c2c3ccccc3nc3ccccc23)nn1`, -66.7% (active).
The result for `CCN(CC)c1ccc(/C=N/NC(=O)c2ccccc2Nc2ccnc(C(F)(F)F)c2)c(O)c1` reads 24.7% (inactive); that for `CC(C)CCSC1=CC(=O)c2ccccc2C1=O`, -84.1% (active); that for `N=C(N)c1ccc(-c2ccc(-c3ccc(F)cc3)s2)nc1`, 25.1% (inactive).
Consider `COc1ccc(C(C#N)=C2C=CC(=NO)C=C2)cc1`, for which the growth is -7.26% (active).
For the compound `CC(C(=O)n1cc(-c2ccccc2)c(-c2ccccc2)c1)c1ccccc1` (stereo not given), the growth was 104% (inactive).
`O=C(CCCCCCN1CC(=O)N2[C@@H](c3ccccc3Br)c3[nH]c4ccccc4c3C[C@H]2C1=O)NO`: the growth is 36.2% (inactive).
As for `O=C(NCCNc1cc(-c2cn(-c3ccccc3)nc2-c2cccc(O)c2)ccn1)Nc1ccccc1`, the figure is 64.9% (inactive); as for `COc1ccc(C2=C(CN)C(O)NC(=NCC(=O)c3ccc4ccccc4c3)N2)cc1` (stereo not given), 118% (inactive).
As for `C=C1C(=O)O[C@H]2[C@H]1CC/C(COC(=O)c1ccc(Br)cc1)=C\CC[C@@]1(C)O[C@@H]21`, the figure is -23.1% (active); as for `O=C(CCl)NC1c2ccccc2Oc2ccccc21`, 71.5% (inactive).
The result for `CC(C)CCC[C@@H](C)[C@H]1CC[C@H]2[C@@H]3CC=C4N(c5ccccc5)C(=O)CC[C@]4(C)[C@H]3CC[C@]12C` reads 96.4% (inactive).
With `N#Cc1c(Nc2ccccc2)nn2c(-c3ccc([N+](=O)[O-])cc3)ccnc12`, the growth is 106% (inactive).
Consider `O=C1/C(=C/c2ccc(-c3ccc(Cl)cc3)o2)SC(=S)N1CCc1ccc(O)cc1`, for which the growth is 87% (inactive).
As for `C=C(C)[C@H]1CC/C(C)=C/CC[C@]2(C)O[C@H]2CC/C(COC(=O)[C@@H](OC(C)=O)[C@H](NC(=O)c2ccccc2)c2ccccc2)=C\[C@@H]1O`, the figure is 84.4% (inactive); as for `NS(=O)(=O)c1ccc(N2N=C(c3ccc(Br)cc3)CC2c2cn(-c3ccccc3)nc2-c2ccc(Cl)cc2)cc1` (stereo not given), 112% (inactive); as for `CCNCc1c(-c2cccc(OC(F)(F)F)c2)[nH]c2ccc(N3CCCC3)cc2c1=O`, 36.6% (inactive).
As for `O=C(OCc1ccc2c(Cl)cc(Cl)c(O)c2n1)c1cc2ccccc2[nH]1`, the figure is -73.1% (active); as for `Nc1ccccc1NC(=O)c1ccc(NC(=O)C/C=C/c2cccnc2)cc1`, -7.27% (active).
As for `NCCCn1c2c(c3cc(-c4ccn[nH]4)ccc3c1=O)C(=O)c1ccccc1-2`, the figure is 62.6% (inactive).
Consider `C#CCOc1cccc(Nc2ncnc3ccc(NC(=O)C=C)cc23)c1`, for which the growth was -25.7% (active).
The result for `C/C(=N\O)c1ccc(NC(=O)CSc2nnc(-c3cc(-c4ccc(S(N)(=O)=O)cc4)nc4ccccc34)n2-c2ccccc2)cc1` reads 63.1% (inactive); that for `COc1ccc(-c2cc(-c3c(C)oc4cc5occc5c(OC)c4c3=O)nc(N)c2C#N)cc1OC`, 76.2% (inactive).
As for `CCOc1ccc(NC2=C(Cl)C(=O)c3ccccc3C2=O)cc1`, the figure is 64.9% (inactive); as for `C[C@H](NC(=O)c1snnc1C1CC1)c1c(F)cccc1Cl`, 99.4% (inactive).
The result for `Nc1nc2c(ncn2[C@@H]2O[C@H](CS)[C@@H](O)[C@H]2O)c(=O)[nH]1` reads 97.8% (inactive); that for `COc1ccc(-c2nc3c(c(-c4ccccc4)nn3-c3ccccc3)c(-c3ccc(N4CCOCC4)cc3)c2C#N)cc1`, 97.8% (inactive).
For the compound `COc1cc(/C=C2\C(=O)Nc3cc(Cl)ccc32)ccc1OCc1ccc(F)cc1`, the growth was 93% (inactive).
As for `CCN(CC)CCCCCCCCNc1c2ccc(Cl)cc2nc2ccc(OC)cc12`, the figure is -93.2% (active); as for `COc1ccc(C(=O)c2ccc(C)cc2)c(OC)c1OC`, 20.5% (inactive); as for `CCCCCCCCCCCCCCCC[N+]1(CC)CCCC1`, -35.7% (active).
As for `COc1ccc([C@H]2c3[nH]c4ccccc4c3C[C@H]3C(=O)N(C4CCN(Cc5c(Cl)cccc5Cl)CC4)CC(=O)N23)c(OC)c1`, the figure is 92.8% (inactive); as for `CCOC(=O)C1=C(N)Oc2c(sc3c(F)cccc23)C1c1ccc(O)cc1` (stereo not given), 15.3% (inactive).
Turning to `CC1CC(=O)C2=C(C1)Nc1ccc(Br)cc1CC2c1c[nH]c2ccc(Br)cc12` (stereo not given), the growth was -3.65% (active).
As for `COc1cc(-c2c(-c3ccccc3)c[nH]c2C(=O)NCCCO)c(OC)c2c1OCO2`, the figure is 102% (inactive).
As for `CC(C)N1C(=O)/C(=C2\SC(=S)N(C(C)C)C2=O)SC1=S`, the figure is 97.1% (inactive).
The result for `CC(=O)[C@H]1CC[C@H]2[C@@H]3CC[C@@H]4CC=C(C=O)C[C@]4(C)[C@H]3CC[C@]12C` reads 99.4% (inactive).
